Reference: PubChem BioAssay AID1851 (National Center for Advancing Translational Sciences (NCATS), 2009)
The campaign covered roughly 16,000 compounds. About 5,100 (32%) were called active. Not shown: some 25% with an inconclusive outcome. The call rests on the fitted dose curve; in most records, active means well fitted curve in the direction sought with a large enough effect; inconclusive means small, poorly fitted or top-dose-only effect, or effect the other way; inactive means no such curve, though single readings can be large or run the other way. The list shows a part of the results.

molecular target: Cytochrome P450 3A4 (Homo sapiens) (UniProt P08684); test: Cytochrome panel assay with activity outcomes; conditions: recombinant CYP, pro-luciferin dealkylation, luminescence, p450-cyp3a4; series mostly up to 57.1 µM; activity, negative = inhibition: at the top concentration
Sequence (P08684 whole entry, looked up): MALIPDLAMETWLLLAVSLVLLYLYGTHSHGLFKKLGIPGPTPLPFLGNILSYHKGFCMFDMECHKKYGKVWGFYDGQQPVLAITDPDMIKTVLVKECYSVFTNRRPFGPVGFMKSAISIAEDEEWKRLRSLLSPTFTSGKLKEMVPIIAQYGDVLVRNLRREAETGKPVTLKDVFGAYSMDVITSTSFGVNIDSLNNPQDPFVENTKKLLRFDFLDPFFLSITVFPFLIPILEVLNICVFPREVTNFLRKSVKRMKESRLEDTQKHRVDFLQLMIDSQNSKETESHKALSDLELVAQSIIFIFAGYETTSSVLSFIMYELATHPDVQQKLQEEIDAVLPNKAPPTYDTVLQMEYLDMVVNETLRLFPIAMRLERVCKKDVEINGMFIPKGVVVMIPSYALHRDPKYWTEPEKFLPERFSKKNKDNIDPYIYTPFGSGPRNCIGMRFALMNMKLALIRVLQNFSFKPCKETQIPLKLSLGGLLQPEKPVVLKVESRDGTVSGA
On the % scale 0 is the no-effect control and ±100 the full control effect.

AC50, active:
C=CCn1cc(/C=N\NC(=O)c2cc3c(ccc4ccccc43)o2)c2ccccc21 10 µM
c1ccc(C[C@@H](Nc2cccnc2)c2ccccc2)cc1 3.16 µM
O=C(CSCc1cccc(Cl)c1)N/N=C/c1ccc(OCC(=O)N2CCCCC2)cc1 14.1 µM
COc1cc2c(cc1OC)C(c1ccc(N)cc1)=NNC(=O)C2 12.6 µM
c1ccc2nc(-c3ccncc3)ccc2c1 2.82 µM
CCNc1ncc2nc(-c3cccs3)c(=O)n(CCC#N)c2n1 6.31 µM
O=C(CN1CCN(S(=O)(=O)c2ccc(F)cc2)CC1)Nc1ccc2c(c1)OCO2 2 µM
Cc1ccc(CNC(=O)C2CCC(=O)N2C2CCCCC2)cc1 (configuration not stated) 7.94 µM
C#CCOC(=O)NC(/C=C/CCCC)c1ccccc1 (configuration not stated) 12.6 µM
Cc1ccc(SCC(=O)Nc2cccc(NC(=O)c3ccco3)c2)cc1 22.4 µM
CN(C)C(=O)c1ccc(-c2cc(NCc3cccnc3)ncn2)cc1 15.8 µM
CCN(CC)CCNC(=O)c1ccc(Cl)c(S(=O)(=O)Nc2ccccc2OC)c1 14.1 µM
Cc1ccc2nc(Nc3nc(-c4ccccc4)cc(=O)[nH]3)nc(C)c2c1 2.51 µM
CN(C)Cc1ccccc1-c1nc(NC2CC2)c2ccccc2n1 15.8 µM
Cc1ccc(CN2CC34C=CC(O3)C(C(=O)NCc3ccc5c(c3)OCO5)C4C2=O)cc1 (configuration not stated) 0.251 µM
O=C(Oc1ccccc1)N1CCC2(CCCN(c3ccc(-c4ccccc4)cc3)C2)CC1 31.6 µM
CCC(Sc1nc2cc3c(cc2c(=O)n1Cc1ccco1)OCO3)C(=O)Nc1cccc(OC)c1 (configuration not stated) 1.26 µM
Cc1onc(-c2ccccc2)c1C(=O)NCCc1c[nH]c2ccccc12 8.91 µM
CCCCNC(=O)C1C2C=CC3(CN(Cc4ccccc4Cl)C(=O)C13)O2 (configuration not stated) 3.98 µM
Cc1noc(C)c1C(=O)N1CCC[C@@]2(CCN(C(=O)Nc3cccc(F)c3)C2)C1 5.01 µM
COCOc1cc(OC)ccc1C(=O)/C=C\c1ccc2c(c1)OCO2 1 µM
CCCOc1cccc(-c2cc(-c3n[nH]c(=S)n3CC)c3ccccc3n2)c1 10 µM
CCn1c(-c2ccc(N(C)C)cc2)nc2ccccc21 10 µM
COc1ccccc1CCn1c(=O)c(-c2cccc(Cl)c2)nc2cncnc21 6.31 µM
CC1(C)SC(=S)N(NC(=O)Nc2ccccc2)C1N(O)C(=O)Nc1ccccc1 (configuration not stated) 2.51 µM
N#C/C(=C\c1cn[nH]c1-c1ccccc1)C(=O)NC1CCCCCC1 7.08 µM
N#CCCn1c(=O)c(-c2ccc(F)cc2)nc2cnc(OCc3ccccc3)nc21 15.8 µM
COC(=O)C1(Cc2ccccc2)C=C2C(=C(C(C)C)C(=O)C2C)CN1 (configuration not stated) 7.94 µM
CCOC(=O)c1c(NC(=O)/C=C/c2ccc3c(c2)OCO3)sc(C)c1CC 5.01 µM
CCCc1cc2c(n1Cc1cc(F)cc(F)c1)C(C)C1CN(C(=O)c3ccccc3)C(C)(C(=O)OC)C21 (configuration not stated) 3.16 µM
c1ccc2sc(N3CCN(Cc4ccc5c(c4)OCO5)CC3)nc2c1 0.631 µM
COc1ccc(O[C@H]2C=C[C@@H](c3ccccc3)O[C@H]2CO/N=C(/C)CCC(=O)OC[C@@H]2O[C@H](c3ccccc3)C=C[C@@H]2Oc2ccc(OC)cc2)cc1 3.98 µM
C/C(=N\N1CCN(C2c3ccccc3-c3ccccc32)CC1)c1cccnc1 2.82 µM
Cc1ccc(-n2c(C)nnc2SCC(=O)N2CCc3ccccc3C2)cc1C 8.91 µM
CN(Cc1ccco1)c1ncncc1-c1ccccc1Cl 0.501 µM
O=C(C1CCCN(S(=O)(=O)c2cccc3nsnc23)C1)N1CC=C(c2ccccc2)CC1 (configuration not stated) 6.31 µM
COc1ccc(CNc2cc(-c3ccccc3Cl)ncn2)c(OC)c1 6.31 µM
Cc1ccc(C(C(=O)NCc2ccco2)N(C(=O)CNC(=O)c2cccs2)c2ccc(C)cc2)cc1 (configuration not stated) 1.12 µM
COc1ccccc1CCn1c(=O)c(-c2cccc(F)c2)nc2cncnc21 3.16 µM
CCCc1c(-c2ccc(O)cc2)nn(-c2ccc(O)cc2)c1-c1ccc(O)cc1 2.51 µM
COC(=O)C1(C)C=C2C(=C(c3ccccc3)C(=O)C2C)CN1 (configuration not stated) 10 µM
O=C(NCc1cccc(C(F)(F)F)c1)c1cc(Cl)cc(Cl)c1 14.1 µM
Cc1cc(SC(C)C(=O)Nc2c(C)n(C)n(-c3ccccc3)c2=O)nc2ccccc12 (configuration not stated) 12.6 µM

AC50, inactive:
Cc1nnc(NS(=O)(=O)c2ccc(N)cc2)s1

activity, negative = inhibition, inactive:
O=c1c(-c2cccc(Cl)c2)nc2cncnc2n1Cc1ccccc1 -22.5%
N#Cc1cc2[nH]c(=O)c(=O)[nH]c2cc1[N+](=O)[O-] -23%
CC(C)=CCNc1ncnc2nc[nH]c12 -14.9% [at 11.4 µM]
OCCCN=C1CCCCC1 -15.7% [at 11.4 µM]
CC1=NN(c2ccccc2)C(=O)/C1=C\N1CC(C)OC(C)C1 (configuration not stated) -26.3%
O=C(Nc1ccccc1)N1CC[C@@]2(CCCN(C(=O)c3ccco3)C2)C1 -27.6%
Cc1ccc(C)c(NC(=O)C2C3CCCC2C3c2ccccc2)c1 (configuration not stated) 17.3%
O=S(=O)(c1ccc(Br)cc1)N1CCN(S(=O)(=O)c2ccc(Br)cc2)CC1 0.222% [at 11.4 µM]
O=C(O)NCc1ccccc1 (tested in a mixture with another compound) -3.33% [at 11.4 µM]
O=[N+]([O-])c1ccc(C2=Nn3c(nnc3-c3ccc(Cl)cc3)SC2)o1 -12.1% [at 11.4 µM]
O=C(O)C1CCCCC1C(=O)Nc1cc(Cl)ccc1Cl (configuration not stated) 16%
Cc1nc(Cl)c(C#N)cc1-c1ccccc1 -8.93%
Fc1nc(N2CCCC2)c(F)c(Oc2ccccc2Oc2c(F)c(F)nc(N3CCCC3)c2F)c1F 17.1%
O[C@H](CNc1ccccn1)c1ccccc1 -27.1% [at 11.4 µM]
c1ccc(CCN2CCN=C2Cc2ccccc2)cc1 7.9% [at 11.4 µM]
Cc1cc(=O)oc(C)c1C(=O)Nc1ccc(Cl)cn1 -3.08% [at 2.29 µM]
CCOC(=O)N1CCN(C(=O)c2cnc3n(c2=O)CCS3)CC1 -1.95%
COCCn1c(=O)c(-c2ccc(F)cc2)nc2cnc(N3CCOCC3)nc21 9.22%
Fc1cccc(CSc2ncnc3c2ncn3[C@H]2CCCS2)c1 -11.8% [at 11.4 µM]
Clc1cc2c(c(CSC3=NCN(CC4CC4)CN3)c1)OCOC2 -21.4% [at 11.4 µM]
CCN(CC(=O)O)CC(=O)O 0.0109% [at 11.4 µM]
Cc1cc(Br)cc(C)c1OCCCCN(C)C 17%
O=C1C(=O)c2ccccc2C(O)=C1C(CCc1ccccc1)C1=C(O)c2ccccc2C(=O)C1=O -5.65% [at 11.4 µM]
COc1ccc(-n2c(=O)c(-c3cccs3)nc3cncnc32)cc1 -28.3%
Cc1ccccc1C(=O)Nc1ccc(N2CCOCC2)nc1 -27.9%
COc1ccc(NC(=O)c2ccc(-c3ccc(-c4noc(C)n4)cc3C)cc2)cc1N1CCN(C)CC1 -16.4%
CSc1nc(-c2ccc(C)cc2)nc(C(Cl)Cl)n1 -4.04%
O=C(NCCCN1CCCCCC1)C1CC(=O)N(CCc2ccccc2)C1 (configuration not stated) -20.8%
Cn1c(C(=O)NCC2CCCO2)cc2c(=O)n3ccccc3nc21 (configuration not stated) 12.1%
Cc1ccc2[nH]c(=O)c(NC(N)=S)nc2c1 -26.7%
Cc1ccc(S(=O)(=O)NC(=O)OC23COCN2COC3)cc1 -8.25% [at 11.4 µM]
CN(C)Cc1ccc(-c2cc3onc(-c4ccccc4)c3c(=O)n2C)cc1 8.36% [at 11.4 µM]
Cc1[nH]nc(N2CCCCCC2)c1[N+](=O)[O-] -25.9%
CC1=NN(c2ccccc2)C(=O)[C@@H]1N=Nc1ccc(S(N)(=O)=O)cc1 -5.5% [at 11.4 µM]
N#C/C(=C\c1ccccc1)c1nc2ncccc2[nH]1 -24% [at 2.29 µM]
CCOC(=O)NNC1CC(=O)N(c2ccc(OC)cc2)C1=O (configuration not stated) -9.66%
NN(CC(=O)O)CC(=O)O -4.66% [at 11.4 µM]
CN(C)C=Nc1ccc2nn(-c3ccccc3)nc2c1 -3.41% [at 2.29 µM]
CN(Cc1ccco1)c1ccnc(-c2ccoc2)n1 -11.2%
COc1ccc(-n2cccc2C=O)cc1OC -5.8%
N/C(=N\OC(=O)c1cc(-c2ccccc2)nc2ccccc12)c1ccc(Cl)cc1 28.2%
Cc1nc2cnc(N(C)C)nc2n(CCC#N)c1=O -17.2%
CCOc1c2ccc(C(=O)NC3CCCc4ccccc43)cc2nn1C (configuration not stated) -21%
COC(=O)/C=C\c1cc(O)ccc1O -17%
COc1ccc(OC)c(/C=N/NC(=O)c2csc3ccccc23)c1 3.57% [at 2.29 µM]
C=CC(=O)NC(NC(=O)C=C)c1ccc(Br)cc1 -14%
NC(=O)C[C@H](NC(=O)Cc1ccc(O)cc1O)C(=O)O -18.9%
CC(=NC1CCCCC1)c1ccccc1O -3.59% [at 11.4 µM]
C/C(=N\OC(=O)c1ccccc1)c1cc(-c2ccc(Cl)cc2)no1 -1.98%
O=C(NC(=S)Nc1cccc(Cl)c1N1CCCCC1)c1cccs1 -1.51% [at 2.29 µM]
COCCCn1nnnc1SCC(=O)N1CCCC1 -6.38%
Cc1ccc(OC(=O)N2CCOCC2)cc1 -1.91%
CN(C)C(=O)c1ccc(-c2cc(N(C)Cc3ccco3)ncn2)cc1 25.6%
